PLK1 PBD inh = blocks phosphopeptide binding to human PLK1 polo-box domain. Plk1 PBD binding of FITC phosphopeptide, fluorescence polarization. Potency, µM, most hits filed as inhibitors. hit rate 2.8% among 360,000; note: series mostly up to about 57 µM; nearly all actives have a fitted effect of over 65% in size
KAT2A inh = inhibitors of human GCN5L2 histone acetyltransferase; hit rate 0.21% among 390,000; GCN5L2 HAT assay, ThioGlo1 CoA-SH fluorescence; Q92830; Potency, µM (titrated, usually from 58.9 µM), usual class: inhibitors
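Titration-based screen in which CoA formation is detected via maleimide probe ThioGlo1 (50uM) turning fluorescent on thiol reaction; substrates H3(1-25) 75uM and acetyl-CoA 70uM, GCN5L2 20nM, 20 min incubation at room temperature.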
TDP1 inh = blocks human tyrosyl-DNA phosphodiesterase 1. Q9NUW8. recombinant TDP1, AlphaScreen DNA substrate cleavage. Potency, µM (titrated, usually from 130 µM), most hits filed as inhibitors. hit rate 0.28% among 350,000. AID 485290; note: nearly all actives have a fitted effect of over 40% in size
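Tdp1 1 nM final; 15 min RT w/ cpd; substrate 15 nM, 5 min; beads 10 ug/ml, 10 min; AlphaScreen read. Neg ctrl: no enzyme.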
VDR inhibitor = inhibitors of human vitamin D receptor; VDR-SRC2-3 peptide fluorescence polarization, 2 h; Potency, µM, most hits filed as inhibitors; hit rate 0.93% among 400,000; AID 504847
Target sequence (P11473 whole entry, looked up): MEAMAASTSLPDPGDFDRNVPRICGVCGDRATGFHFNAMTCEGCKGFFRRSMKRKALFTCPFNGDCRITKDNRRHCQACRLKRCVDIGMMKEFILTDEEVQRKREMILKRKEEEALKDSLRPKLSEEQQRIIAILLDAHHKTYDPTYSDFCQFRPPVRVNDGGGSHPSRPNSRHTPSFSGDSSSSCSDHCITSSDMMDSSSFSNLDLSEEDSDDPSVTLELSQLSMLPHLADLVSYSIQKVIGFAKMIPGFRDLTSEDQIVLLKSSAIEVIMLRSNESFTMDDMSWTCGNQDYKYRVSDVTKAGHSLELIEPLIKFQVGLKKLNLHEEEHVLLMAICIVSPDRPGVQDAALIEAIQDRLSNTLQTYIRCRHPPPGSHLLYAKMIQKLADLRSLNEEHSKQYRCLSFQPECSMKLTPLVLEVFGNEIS
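VDR–SRC2-3 interaction, FP format. Cmpds 23 nl via pintool, brief spin, 2 h ambient incubation.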
DT40 TDP1 no CPT = qHTS for Inhibitors of human tyrosyl-DNA phosphodiesterase 1 (TDP1): qHTS in cells in absence of CPT; Potency, µM (highest dose often 46.2 µM), most hits filed as inhibitors; DT40 Tdp1-/- hTDP1 cells, no CPT, ATP luminescence, 48 h; AID 686978, 2013; hit rate 15% among 420,000; note: nearly all actives have a fitted effect of over 55% in size
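Stably hTDP1-transfected Tdp1-null chicken DT40 cells were treated with library compounds minus camptothecin and grown for at least 48 hr at 37 °C, after which cellular ATP was quantified by luminescence.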
DT40 TDP1 CPT = DT40-hTDP1 cell growth loss with CPT | chicken DT40 Tdp1-/-;hTDP1 cells + 20 nM CPT, ATP luminescence, 48 h | Potency, µM (top dose mostly 46.2 µM), hits mostly inhibitors | hit rate 12% among 420,000; note: nearly all actives have a fitted effect of over 55% in size
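Cell growth measured by CellTiter-Glo luminescence after a minimum 48 h, 37 C compound exposure with 20 nM CPT in Tdp1-knockout DT40 cells stably expressing hTDP1, seeded 400/well; qHTS titration format.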
A number is an active result; [ ] = another dose, or the depositor's remark. This is a sample that favours compounds with a hit; in the whole collection about 18% have one here. Calls come from the whole dose curve; as a rule, active = well fitted curve in the direction sought with a large enough effect; inconclusive = small, poorly fitted or top-dose-only effect, or another doubt; inactive = no such curve, though single readings can be large; an effect the other way counts as inactive or inconclusive.

`O=C(CSc1nc(-c2cccs2)nc2cc(=O)[nH]n12)Nc1cccc(C(F)(F)F)c1` gave KAT2A inh inconclusive, TDP1 inh inactive, VDR inhibitor inactive, DT40 TDP1 no CPT inactive and DT40 TDP1 CPT inactive.
COc1ccc(OCCN2CCC(C(=O)NC(c3ccc(Cl)cc3)c3cnccn3)CC2)cc1 (centres undefined) was read as PLK1 PBD inh inactive, DT40 TDP1 no CPT inconclusive and DT40 TDP1 CPT inconclusive.
`CCOC(=O)N1CCN(C(=O)/C=C/c2ccc([N+](=O)[O-])cc2)CC1` gave PLK1 PBD inh inactive, KAT2A inh inactive, TDP1 inh inactive, VDR inhibitor inactive, DT40 TDP1 no CPT inactive and DT40 TDP1 CPT inactive.
Screening COc1ccccc1NC(=O)Cn1c(O)c(N=NC(=O)c2ccccc2O)c2ccccc21 returned PLK1 PBD inh inactive, KAT2A inh inactive, TDP1 inh inactive, VDR inhibitor inactive, DT40 TDP1 no CPT 1.8µM and DT40 TDP1 CPT 0.92µM.
For CC(=O)OC[C@@H]1O[C@@H](O/N=C2/C[C@@H](O)[C@@H](O)[C@@H]3[C@@H]4C(=O)N(C(C)(C)C)C(=O)[C@H]4CC[C@H]23)[C@H](OC(C)=O)[C@H](OC(C)=O)[C@@H]1OC(C)=O the results were TDP1 inh inactive[21 µM].
For COc1cc2c(cc1NC(=O)c1cccc(F)c1)CCCC2 the results were PLK1 PBD inh inactive, KAT2A inh inactive, TDP1 inh inactive, VDR inhibitor inactive, DT40 TDP1 no CPT inconclusive and DT40 TDP1 CPT inconclusive.
For O=C1/C(=C/c2ccncc2)SC(=S)N1N1CCOCC1 the results were PLK1 PBD inh inconclusive, KAT2A inh inactive, VDR inhibitor inactive, DT40 TDP1 no CPT inconclusive and DT40 TDP1 CPT 13µM.
For N#CCCN(C(=S)NC(=O)c1cccs1)c1ccccc1F the results were PLK1 PBD inh 18.9µM, KAT2A inh inactive, TDP1 inh inactive, VDR inhibitor inconclusive, DT40 TDP1 no CPT inactive and DT40 TDP1 CPT inconclusive.
For COc1ccccc1OCCCN1CCC(C(O)(c2ccccc2)c2ccccc2)CC1 the results were PLK1 PBD inh inactive, DT40 TDP1 no CPT 21µM and DT40 TDP1 CPT inconclusive.
CN(C(=O)c1ccc(OC2CCN(Cc3ccccn3)CC2)cc1)C1CCCCC1 was read as PLK1 PBD inh inactive, KAT2A inh inactive, TDP1 inh inactive, VDR inhibitor inactive, DT40 TDP1 no CPT inactive and DT40 TDP1 CPT inconclusive.
`CN1CCc2c(sc(NC(=O)c3cc4cc([N+](=O)[O-])ccc4s3)c2C(N)=O)C1` gave KAT2A inh inactive and TDP1 inh inactive.
Cc1ccc(S(=O)(=O)N2CCCC2CNC(=O)C(=O)NC2CC2)cc1 (centres undefined) was read as PLK1 PBD inh inactive, KAT2A inh inactive, TDP1 inh inactive, VDR inhibitor inactive, DT40 TDP1 no CPT inactive and DT40 TDP1 CPT inactive.
Screening N#Cc1ccccc1COC(=O)c1ccc2c(c1)OCCO2 returned PLK1 PBD inh inactive, KAT2A inh inactive, TDP1 inh 89µM, VDR inhibitor inactive, DT40 TDP1 no CPT inactive and DT40 TDP1 CPT inconclusive.
`O=C(Nc1ccc(Cl)cc1Cl)c1cc(S(=O)(=O)N2CCN(c3ccccc3F)CC2)ccc1F` gave KAT2A inh inactive, TDP1 inh inactive, VDR inhibitor inactive, DT40 TDP1 no CPT 8.2µM and DT40 TDP1 CPT 9.2µM.
O=C1NCCCCC1NS(=O)(=O)c1cccc(C(F)(F)F)c1 (centres undefined) was read as PLK1 PBD inh inactive, KAT2A inh inactive, VDR inhibitor inactive, DT40 TDP1 no CPT inactive and DT40 TDP1 CPT inactive.
For Cc1csc2nc(-c3cccc(NC(=O)c4ccccc4Cl)c3)cn12 the results were KAT2A inh inactive, TDP1 inh inactive, VDR inhibitor inactive, DT40 TDP1 no CPT 18.4µM and DT40 TDP1 CPT 18.4µM.
`CC1CCN(CC(=O)Nc2ccccc2-c2ccccc2)CC1` gave PLK1 PBD inh inactive, KAT2A inh inactive, TDP1 inh inactive, VDR inhibitor inactive, DT40 TDP1 no CPT inconclusive and DT40 TDP1 CPT 18.4µM.
For CCN1c2ccccc2-c2nc3ccccc3n2C1c1ccco1 (centres undefined) the results were PLK1 PBD inh inactive, KAT2A inh inactive, TDP1 inh inactive, VDR inhibitor inactive, DT40 TDP1 no CPT 16µM and DT40 TDP1 CPT 21µM.

Source: PubChem BioAssay
